Test results taken from ChEMBL document CHEMBL1157539, “Thousands of chemical starting points for antimalarial lead identification” (Nature, 2010).

What follows are compounds tested on Plasmodium falciparum (assay: GSK_TCMDC: Inhibition of Plasmodium falciparum 3D7 in whole red blood cells, using parasite LDH activity as an index of growth. Test compounds present at 2uM).
Type: functional

Structure (SMILES)	Inhibition
Cc1nc(-c2cccc3c(NC(=O)Nc4ccc5nccc(N6CCN(C)CC6)c5c4)cccc23)no1.Cl	100%
C=CCn1c(Sc2ccc(C#N)c([N+](=O)[O-])c2)nnc1-c1cccc(Cl)c1	97%
CCN(CC)S(=O)(=O)c1ccc(Cl)c(C(=O)Nc2ccc3nc(C)sc3c2)c1	96%
OC(CNc1ccnc(Nc2ccccc2)n1)c1ccc(C(F)(F)F)cc1 (stereo not given)	100%
Br.CC1(C)NC(N)=NC(=N)N1OCCSCCON1C(=N)N=C(N)NC1(C)C	95%
COc1ccc2nccc([C@@H](O)CN3CCC(NC(=O)C(c4cc5ccccc5o4)N4CCN(c5ccc(F)cc5)CC4)CC3)c2c1 (stereo not given in full)	100%
CSc1nnc2n(Cc3ccccc3)c(=O)c3c(n12)-c1ccccc1CC31CCCCC1	93%
NC1=NC(c2ccccc2)(c2ccccn2)C(=O)N1CCCc1ccccc1.O=C(O)C(F)(F)F (stereo not given)	85%
Cc1ccc(Nc2nc(C)cc(N3CCN(c4ccccc4)CC3)n2)cc1	93%
O=C(Nc1ccc(Cl)cc1)c1cccc(CN2CCCN(Cc3cccc(O)c3)CC2)c1.O=C(O)C(F)(F)F	98%
Cc1ccc(CN2CCCN(Cc3ccc(C(=O)Nc4ccc(Cl)cc4)cc3)CC2)s1.O=C(O)C(F)(F)F	85%
CC(C)(C)NCc1cc(Nc2ccnc3cc(Cl)ccc23)ccc1F	100%
COc1ccccc1Nc1nc(C)cc(NCc2ccc(-c3c(C)noc3C)cc2)n1	98%
COc1cc(NC(=O)/C=C/c2cccc3cc[nH]c23)ccc1OCCN(C(C)C)C(C)C.Cl	99%
Cc1cc(O)nc(NC(=N)NOCCCc2ccccc2)n1	100%
CCCCN1C(=O)C2CC(=O)CC(C3CCCCC3)C2C1=O (stereo not given)	97%
CCN(CCCN1CCCCC1)c1cc(C)nc(Nc2ccc(C(C)C)cc2)n1.O=C(O)C(F)(F)F	100%
Cc1c(Cn2ncc(N3CCC(N)CC3)c(Cl)c2=O)cccc1NC(=O)Nc1ccc(-c2ccccc2)cc1.O=C(O)C(F)(F)F	97%
Cl.ON=C1CCc2cc(-c3[nH]c(-c4cccc(OCCNCc5ccc(F)cc5)c4)nc3-c3ccncc3)ccc21	89%
Cl.O=C(Nc1cc(Cl)cc(Cl)c1)c1cnn(-c2ccc(F)cc2)c1C1CCNCC1	90%

Structure (SMILES)	Inhibition
N#Cc1c(N)nc(SCC(=O)Nc2cc(C(F)(F)F)ccc2Cl)c(C#N)c1-c1cccs1	90%
O=C(Cc1ccc[n+]([O-])c1)Nc1ccc(-c2cccc(-c3nc4cc(C(F)(F)F)ccc4[nH]3)c2)cc1	92%
O=C(Nc1ccccc1Cl)N(Cc1cc(Cl)cc(Cl)c1)CC(O)COc1ccc(Cl)c(F)c1 (stereo not given)	93%
CC1SC(=S)NC1C(=O)O (stereo not given)	94%
Cc1csc2nc(-c3ccccn3)nc(Nc3ccc4ncsc4c3)c12.Cl	85%
Cc1cccc2c1NC(=O)/C2=N/NC(=S)N(C)C	96%
CCCCCCCNC(=O)NCC1CCCN(CCCCCNC(=O)/C=C/c2ccc(Cl)c(Cl)c2)C1 (stereo not given)	86%
COc1cc(NC2=NS(=O)(=O)c3cc(Cl)ccc3N2C)cc(OC)c1OC.O=C(O)C(F)(F)F	100%
CC(C)COc1ccc(Cl)cc1Cc1ccc(-c2nc3ccc(C(F)(F)F)cc3[nH]2)o1	97%
Cc1nnsc1C(=O)Nc1cccc(-c2cccc(-c3nc4cc(C(F)(F)F)ccc4[nH]3)c2)c1	100%
CCN(CC)CC(O)Cc1c2ccc([N+](=O)[O-])cc2nc2cc(OC)c(OC)cc12 (stereo not given)	100%
O=C(O)C(F)(F)F.OC1CCCN(Cc2cccc(-c3ccc(-c4nc5cc(C(F)(F)F)ccc5[nH]4)cc3)c2)C1 (stereo not given)	100%
CCC(=Cc1cccc([N+](=O)[O-])c1)C(=O)NCC1CCN(c2nc3cc(OC)c(OC)cc3c(=N)[nH]2)CC1.Cl	100%
Cl.N#Cc1cccc(-c2cccc(C(=O)NC3CCC(CCN4CCc5ccc(C#N)cc5CC4)CC3)c2)c1 (stereo not given)	99%
Cc1cccc2nc(-c3ccc(-c4ccc(NC(=O)Nc5ccsc5)cc4)cc3)[nH]c12	100%
NC1CCN(Cc2ccc(-c3ccc(-c4nc5ccccc5[nH]4)s3)cc2)C1.O=C(O)C(F)(F)F (stereo not given)	100%
O=C(NCCCCN1CCC(c2ccc3c(c2OCC2CC2)CCCC3)CC1)c1ccc(NC(=O)c2ccc(Cl)cc2)cc1	100%
CCCC(CNCc1cccc(OC(F)(F)C(F)F)c1)CNc1cc(=O)c2ccccc2[nH]1 (stereo not given)	100%
CN(C)CCNC(=O)c1cccc(-c2cnc3ccc(NCc4ccc(Cl)c(Cl)c4)nn23)c1	100%
COc1ccc(NC(=O)C2c3ccccc3C(=O)N(C3CCCC3)C2c2cccs2)c(OC)c1 (stereo not given)	84%

Each compound was assayed on Plasmodium falciparum (assay: GSK_TCMDC: Inhibition of Plasmodium falciparum Dd2 in whole red blood cells, using parasite LDH activity as an index of growth. Test compounds present at 2uM).
Type: functional

Structure (SMILES)	Inhibition
Cc1nc(-c2cccc3c(NC(=O)Nc4ccc5nccc(N6CCN(C)CC6)c5c4)cccc23)no1.Cl	84%
C=CCn1c(Sc2ccc(C#N)c([N+](=O)[O-])c2)nnc1-c1cccc(Cl)c1	54%
CCN(CC)S(=O)(=O)c1ccc(Cl)c(C(=O)Nc2ccc3nc(C)sc3c2)c1	94%
OC(CNc1ccnc(Nc2ccccc2)n1)c1ccc(C(F)(F)F)cc1 (stereo not given)	39%
Br.CC1(C)NC(N)=NC(=N)N1OCCSCCON1C(=N)N=C(N)NC1(C)C	81%
COc1ccc2nccc([C@@H](O)CN3CCC(NC(=O)C(c4cc5ccccc5o4)N4CCN(c5ccc(F)cc5)CC4)CC3)c2c1 (stereo not given in full)	98%
CSc1nnc2n(Cc3ccccc3)c(=O)c3c(n12)-c1ccccc1CC31CCCCC1	0%
NC1=NC(c2ccccc2)(c2ccccn2)C(=O)N1CCCc1ccccc1.O=C(O)C(F)(F)F (stereo not given)	64%
Cc1ccc(Nc2nc(C)cc(N3CCN(c4ccccc4)CC3)n2)cc1	72%
O=C(Nc1ccc(Cl)cc1)c1cccc(CN2CCCN(Cc3cccc(O)c3)CC2)c1.O=C(O)C(F)(F)F	43%
Cc1ccc(CN2CCCN(Cc3ccc(C(=O)Nc4ccc(Cl)cc4)cc3)CC2)s1.O=C(O)C(F)(F)F	5%
CC(C)(C)NCc1cc(Nc2ccnc3cc(Cl)ccc23)ccc1F	100%
COc1ccccc1Nc1nc(C)cc(NCc2ccc(-c3c(C)noc3C)cc2)n1	13%
COc1cc(NC(=O)/C=C/c2cccc3cc[nH]c23)ccc1OCCN(C(C)C)C(C)C.Cl	51%
Cc1cc(O)nc(NC(=N)NOCCCc2ccccc2)n1	4%
CCCCN1C(=O)C2CC(=O)CC(C3CCCCC3)C2C1=O (stereo not given)	1%
CCN(CCCN1CCCCC1)c1cc(C)nc(Nc2ccc(C(C)C)cc2)n1.O=C(O)C(F)(F)F	51%
Cc1c(Cn2ncc(N3CCC(N)CC3)c(Cl)c2=O)cccc1NC(=O)Nc1ccc(-c2ccccc2)cc1.O=C(O)C(F)(F)F	43%
Cl.ON=C1CCc2cc(-c3[nH]c(-c4cccc(OCCNCc5ccc(F)cc5)c4)nc3-c3ccncc3)ccc21	69%
Cl.O=C(Nc1cc(Cl)cc(Cl)c1)c1cnn(-c2ccc(F)cc2)c1C1CCNCC1	0%

Structure (SMILES)	Inhibition
N#Cc1c(N)nc(SCC(=O)Nc2cc(C(F)(F)F)ccc2Cl)c(C#N)c1-c1cccs1	96%
O=C(Cc1ccc[n+]([O-])c1)Nc1ccc(-c2cccc(-c3nc4cc(C(F)(F)F)ccc4[nH]3)c2)cc1	49%
O=C(Nc1ccccc1Cl)N(Cc1cc(Cl)cc(Cl)c1)CC(O)COc1ccc(Cl)c(F)c1 (stereo not given)	17%
CC1SC(=S)NC1C(=O)O (stereo not given)	0%
Cc1csc2nc(-c3ccccn3)nc(Nc3ccc4ncsc4c3)c12.Cl	91%
Cc1cccc2c1NC(=O)/C2=N/NC(=S)N(C)C	59%
CCCCCCCNC(=O)NCC1CCCN(CCCCCNC(=O)/C=C/c2ccc(Cl)c(Cl)c2)C1 (stereo not given)	7%
COc1cc(NC2=NS(=O)(=O)c3cc(Cl)ccc3N2C)cc(OC)c1OC.O=C(O)C(F)(F)F	100%
CC(C)COc1ccc(Cl)cc1Cc1ccc(-c2nc3ccc(C(F)(F)F)cc3[nH]2)o1	51%
Cc1nnsc1C(=O)Nc1cccc(-c2cccc(-c3nc4cc(C(F)(F)F)ccc4[nH]3)c2)c1	100%
CCN(CC)CC(O)Cc1c2ccc([N+](=O)[O-])cc2nc2cc(OC)c(OC)cc12 (stereo not given)	37%
O=C(O)C(F)(F)F.OC1CCCN(Cc2cccc(-c3ccc(-c4nc5cc(C(F)(F)F)ccc5[nH]4)cc3)c2)C1 (stereo not given)	91%
CCC(=Cc1cccc([N+](=O)[O-])c1)C(=O)NCC1CCN(c2nc3cc(OC)c(OC)cc3c(=N)[nH]2)CC1.Cl	62%
Cl.N#Cc1cccc(-c2cccc(C(=O)NC3CCC(CCN4CCc5ccc(C#N)cc5CC4)CC3)c2)c1 (stereo not given)	57%
Cc1cccc2nc(-c3ccc(-c4ccc(NC(=O)Nc5ccsc5)cc4)cc3)[nH]c12	70%
NC1CCN(Cc2ccc(-c3ccc(-c4nc5ccccc5[nH]4)s3)cc2)C1.O=C(O)C(F)(F)F (stereo not given)	99%
O=C(NCCCCN1CCC(c2ccc3c(c2OCC2CC2)CCCC3)CC1)c1ccc(NC(=O)c2ccc(Cl)cc2)cc1	93%
CCCC(CNCc1cccc(OC(F)(F)C(F)F)c1)CNc1cc(=O)c2ccccc2[nH]1 (stereo not given)	94%
CN(C)CCNC(=O)c1cccc(-c2cnc3ccc(NCc4ccc(Cl)c(Cl)c4)nn23)c1	53%
COc1ccc(NC(=O)C2c3ccccc3C(=O)N(C3CCCC3)C2c2cccs2)c(OC)c1 (stereo not given)	54%
